Hits are enriched below; roughly 9.9% of the tested compounds scored in any of these assays.
MCF10A rereplic: inducers of DNA re-replication in MCF 10A breast cells | MCF 10A DNA re-replication, Hoechst nuclear intensity, 48 h | Potency, µM (titrated, usually from 46.1 µM), most hits filed as activators | hit rate 2.9% among 350,000 | AID 624296; also: nearly all actives have a fitted effect of over 50% in size
SW480 rerep: inducers of DNA re-replication in SW480 colon cancer cells; SW480 DNA re-replication, Hoechst DNA content imaging, 48 h; Potency, µM (top dose mostly 46.1 µM), usual class: activators; hit rate 1.8% among 340,000; also: nearly all actives have a fitted effect of over 55% in size
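SW480 cells exposed to compounds for 48 hr at 37 C, 5% CO2, then Hoechst-stained 40 min. Nuclear DNA content imaged by fluorescence scanning (405 nm excitation, 500-530 nm emission); re-replication scored as increased high-intensity nuclei.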
IL-1B inflam inh: inflammasome signaling inhibition, IL-1 beta readout | activity change, % at 57.5 µM | hit rate 4.7% among 360,000 | THP-1 LPS/ATP IL-1B secretion, AlphaLISA, 16 h; stronger effect = lower value; in the data active = activity change below about -50%; inconclusive = mostly about -30% to -49%
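Secreted IL-1B measured by AlphaLISA bead assay after 16 h compound exposure of THP-1 cells; compounds (final up to 57.5 uM) added 1 h before LPS (250 ng/mL) and ATP (1.25 mM) stimulation; lower signal means less secretion.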
KB-3-1 tox: kills parental KB-3-1 adenocarcinoma cells; KB-3-1 viability, CellTiter-Glo ATP luminescence, 72 h; Potency, µM (highest dose often 46.1 µM), usual class: cytotoxic; hit rate 1.4% among 400,000; AID 1347075; also: nearly all actives have a fitted effect of over 60% in size
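Parental KB-3-1 adenocarcinoma cells in phenol-red-free DMEM with 10% FBS were pin-treated with compounds at several concentrations, incubated 72 h at 37 °C, and viability read by CellTiter-Glo luminescence; concentration-effect curves were fitted after normalization.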
KB-V1 cytotox: kills drug-selected multidrug resistant KB-V1 cells | KB-V1 MDR cells viability, CellTiter-Glo, 72 h | Potency, µM (doses to about 46.1 µM), hits mostly cytotoxic | hit rate 3.4% among 400,000 | AID 1347076; also: nearly all actives have a fitted effect of over 60% in size
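Readout: CellTiter-Glo luminescence, 10 min after addition. Cells: KB-V1 MDR subline, 72 h at 37 degrees C with compound. Analysis: corrected, normalized data fitted to concentration-effect curves.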
Hits are given with their value; . = inactive; ? = inconclusive; / = not tested or not shown; ! = not confirmed by another sample; [ ] = another dose, or the depositor's remark. Unless noted, calls follow the shape of the dose curve; as a rule, active = well fitted curve in the direction sought with a large enough effect; inconclusive = small, poorly fitted or top-dose-only effect, or another doubt; inactive = no such curve, though single readings can be large; an effect the other way counts as inactive or inconclusive.

SMILES | MCF10A rereplic | SW480 rerep | IL-1B inflam inh | KB-3-1 tox | KB-V1 cytotox
COc1cc(-c2cc(NC(C)=O)c3ncc(-c4ccc(C(C)=O)cc4)n3c2)cc(OC)c1OC | / | / | -64 | ? | 23µM
CN1C(=O)c2cccc3c(S(=O)(=O)NCCc4ccccc4)ccc1c23 | 23µM | ? | . | . | .
COc1cc(C2=NOC(C(=O)NCc3cccs3)C2)cc(OC)c1OC (stereo not drawn) | 10.3µM | 6.51µM | . | 2.06µM | 2.59µM
O=c1oc2c(CN3CCOCC3)c(O)ccc2c2c1CCCC2 | . | .[9.22 µM] | . | . | .
O=[N+]([O-])c1ccccc1/C=N/N1CCN(c2ccc(Cl)cc2)CC1 | . | . | . | ? | 10µM
NS(=O)(=O)c1ccc(CNC(=S)NCc2ccc(Cl)cc2)cc1 | . | . | . | . | .
COc1ccc(/C=C/C(=O)OCC(=O)NCC2CCCO2)cc1 (stereo not drawn) | . | . | . | . | .
CCC1CCc2sc(C(=O)NCC(c3ccc(OC)cc3)N3CCCC3)cc2C1 (stereo not drawn) | ? | ? | ? | ? | 9.2µM
O=C(C[n+]1c(Cl)cc(Cl)c2ccccc21)c1ccccc1 | / | / | / | . | .
CNc1ccc(/C=C(\C#N)c2ccccn2)cc1[N+](=O)[O-] | . | . | . | . | .
Cc1c(Cc2ccccc2)c(NCCN(C)C)n2c(nc3ccccc32)c1C#N | 23µM | 29µM | -71 | . | ?
CCC1(c2ccccc2)NC(=O)N(CC(=O)NNC(=O)c2ccc(F)cc2)C1=O (stereo not drawn) | . | . | . | . | .
COC(=O)CSc1nc(N)c(C#N)c(-c2ccc(O)cc2)c1C#N | . | . | -70 | ? | .
COc1ccc(COc2ccsc2C(=O)Nc2ccc(Cl)cc2)cc1 | 18µM | ? | . | . | 9.2µM
O=C(Nc1ccccc1N1CCN(C(=O)c2ccccc2)CC1)c1cc2ccccc2o1 | . | . | . | . | .
CC1CCN(CCCNC(=O)c2ccc3c(Cl)c4c(nc3c2)CCCC4)CC1 | ? | ? | / | ? | .
CCOC(=O)c1c(-c2ccccc2)nnn1-c1nc(OCC)nc(N2CCCCC2)n1 | 15µM | . | . | ? | 21µM
O=C(NCCc1ccccc1)C1CCN(S(=O)(=O)N2CCCCCC2)CC1 | . | . | . | . | .
Cc1nc(C)c(-c2csc(Nc3ccc(N)cc3)n2)s1 | . | . | . | . | .
Cc1ccc(C(=O)O/N=C\c2ccc(N3CCCCC3)c([N+](=O)[O-])c2)cc1 | . | . | . | ? | 7.3µM
COc1cccc(C2(C)NC(=O)N(CC(=O)c3cc(C)n(C4CC4)c3C)C2=O)c1 (stereo not drawn) | . | . | . | . | 16.4µM
NC(=S)N=Nc1c(O)n(Cc2ccc(Br)cc2)c2ccccc12 | 5.8µM | 8.2µM | . | 3.3µM | 4.6µM
O=C(CC1C(=O)NCCN1CC1CCCCC1)NCc1ccc(F)cc1F (stereo not drawn) | . | . | -65.7 | . | .
CC(OC(=O)Cn1cnc2c1c(=O)n(C)c(=O)n2C)C(=O)NC(C)c1ccc(Cl)cc1Cl (stereo not drawn) | . | . | . | . | .
CCC(C)(C)C1CCc2c(sc(NC(=O)c3ccccc3C(=O)O)c2C#N)C1 (stereo not drawn) | 18µM | . | . | . | ?
SMILES | MCF10A rereplic | SW480 rerep | IL-1B inflam inh | KB-3-1 tox | KB-V1 cytotox
COc1ccc(C(=O)Nc2ccc3[nH]ccc3c2)cc1OC | ? | . | . | ? | .
Cc1nn(CCc2nn[nH]n2)c2nc(-c3ccc(C4CCCCC4)cc3)cc(C(F)(F)F)c12 | 12µM | . | -105 | . | .
CN(C)c1ccc(C(C[N+](=O)[O-])c2c(N)n(C)c(=O)n(C)c2=O)c(F)c1C#N (stereo not drawn) | 3.66µM | ? | -63.3 | ? | .
CCOc1ccccc1NC(=O)c1nnn(CC(=O)Nc2ccc3c(c2)OCO3)c1N | . | . | . | ? | ?
CCOC(=O)C1CCCN(CCC(=O)Nc2ccc(Br)c(C)c2)C1 (stereo not drawn) | . | . | . | . | .
CCCCc1nc2sc3c(=O)n(N)cnc3c2c2c1CCC2 | . | . | . | ? | .
CC(=O)c1cccc(N2C(=O)CN(S(C)(=O)=O)CC2(C)C(=O)NC2CCCC2)c1 (stereo not drawn) | / | / | / | . | ?
N#Cc1ccc(-c2nc3ccc(Br)cn3c2Cc2ccccc2)cc1 | / | / | . | 20.6µM | .
Cc1nc2c(O)c3c(c(O)c2nc1C)C1C=CC3CC1 | 5.2µM | 3.3µM | . | . | ?
O=C(/C=C\c1ccccc1[N+](=O)[O-])Nc1ccccc1 | ? | . | . | . | ?
CC(C(=O)Nc1ccc([N+](=O)[O-])cc1)N1CCN(C/C=C/c2ccccc2)CC1 (stereo not drawn) | ? | . | -77 | . | ?
Cc1ccc(CN2C(=O)C(=O)c3cc(C)ccc32)cc1 | ? | ? | . | ? | ?
O=C(Cc1ccccc1)N/N=C/c1ccc([N+](=O)[O-])s1 | ? | ? | . | ? | 15µM
CC(=O)Nc1ccc(NC(=O)C(C)OC(=O)c2cccc(S(=O)(=O)N3CCCCCC3)c2)cc1 (stereo not drawn) | . | . | ? | . | ?
CCCNC(=O)NNC(=O)c1ccc(F)cc1 | . | . | . | . | ?
O=C(Nc1nnc([C@@H]2C[C@H](O)[C@@H](CO)O2)s1)c1ccccc1Cl | / | / | . | . | .
CC1=C(/C=N/Nc2ccc([N+](=O)[O-])cc2[N+](=O)[O-])C(C)(C)CCC1 | . | . | . | 16µM | ?
O=C(CSc1ncnc2sc3c(c12)CCCCC3)NCc1ccco1 | 3.98µM | ? | . | 7.31µM! | ?
N#Cc1nc(-c2ccc(OCc3ccccc3)cc2)oc1NCCCn1ccnc1 | . | . | ? | ? | 23µM
Cc1cc(OCC(=O)Nc2cc(C(C)(C)C)on2)ccc1[N+](=O)[O-] | . | . | . | / | /
O=C1NC(=S)/C(=C\c2ccc(-c3ccccc3Cl)o2)S1 | 6.5µM | . | . | ? | .
O=C1NC(=O)c2cc3ccccc3cc21 | . | . | . | . | .
COc1ccc(CC(=O)OCC(=O)NC2CCCCC2)cc1OC | . | . | . | . | .
Cc1ccc(NC(=O)CCCSc2ccccc2)cc1S(=O)(=O)N1CCOCC1 | . | . | -52 | . | ?
COc1ccc2nc3n(c(=O)c2c1)-c1cc2ccccc2cc1C(=O)NC3Cc1ccc(O)cc1 (stereo not drawn) | / | / | . | . | .
CCOC(=O)c1ccc(NC(=O)Nc2ccn(C)n2)cc1 | . | . | . | . | 16µM
CCOC(=O)/C(=N/Nc1ccccc1)N1CCCc2ccccc21 | . | . | . | . | 16.4µM
O=C(NC1CCCC1)C(c1ccc(F)cc1)N(C(=O)c1csnn1)C1CC1 (stereo not drawn) | . | . | . | . | ?
O=C(O)CSc1nnc(-c2ccc(Cl)cc2Cl)n1Cc1ccccc1 | . | . | . | . | .

Screening data as filed in PubChem.
